# Shown are actives, neighbours in structure and some others; about 4.1% of the full set was active somewhere.
# TWEAK Fn14 block – inhibitors of TWEAK-Fn14 signaling, primary screen, luciferase reporter cells, uHTS | TWEAK-stimulated Fn14 reporter cells, luciferase luminescence, 8 h | inhibition, % at 10 µM | hit rate 2% among 360,000 | AID 1159606, 2016; in the data active = inhibition above about 50%
# Shn3 3UTR inh – reduction of Shn3 3'UTR firefly luciferase signal, primary screen, Schnurri-3 inhibitor project, cell-based, Clone20 osteoblasts, set 2; Clone20 osteoblast Shn3 3'UTR firefly luciferase, 24 h; inhibition, % at 12.5 µM; hit rate 0.52% among 360,000; AID 588674, 2011;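 active = mean inhibition of at least 75% with every replicate also reaching 75%; inconclusive = mean inhibition at least 75% but some replicate below; inactive = mean inhibition below 75%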;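 note: 0% = median of neutral control wells and 100% = pilot-screen positive control compound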
# TROY signal inh – inhibitors of TROY-driven NF-kB signaling, primary screen, Q293 LMP1-TROYcd cells, NF-kB luciferase, uHTS. Q293 LMP1-TROYcd NF-kB luciferase reporter, 4 h. inhibition, % at 10 µM. hit rate 0.98% among 360,000. AID 1347056, 2019;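 active = compounds whose plate-normalised and pattern-corrected inhibition of the luciferase reporter signal at the single screening dose is 50% or more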
# MITF TRPM1 inh – inhibitors of MITF-dependent TRPM1 promoter reporter, primary screen, cell-based, SK-MEL-5, single point, luciferase; SK-MEL-5 TRPM1 promoter luciferase, 24 h; inhibition, % at 12.5 µM; hit rate 0.83% among 330,000; AID 488899, 2010;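 active = mean inhibition across replicates of 60% or more, whatever share of single replicates reaches that level; inconclusive = some that reach 60%, reason not given; inactive = mean inhibition across replicates below 60%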
# EBV LMP1 NFkB – EBV LMP1-driven NF-kappaB luciferase reporter inhibitors, primary screen, cell-based, luminescence, single point; LMP1-induced NF-kappaB luciferase reporter cells; inhibition, % at 12.5 µM; hit rate 0.69% among 350,000; in the data active = inhibition above about 41%; inconclusive = no clear call, values can overlap the other calls;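 note: 0% = neutral control wells and 100% = reference inhibitor control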
# Peg3 prom inh – Peg3 promoter-driven luciferase inhibitors, primary screen, cell-based, HeLa, luciferase luminescence. HeLa PEG-Prom luciferase reporter, overnight. inhibition, % at 20 µM. hit rate 1.7% among 360,000. AID 588405, 2011;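 active = inhibition of at least 50% at 20 µM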
# * marks the source's active call; other numbers are inactive results; ? = inconclusive; · = not tested or not shown.
SMILES,TWEAK Fn14 block,Shn3 3UTR inh,TROY signal inh,MITF TRPM1 inh,EBV LMP1 NFkB,Peg3 prom inh
COc1ccc(/C=N/NC(=O)c2ccc(N(C)S(=O)(=O)c3ccccc3)cc2)cc1,51*,0,-4,10,-15,-1
NCC1CCN(c2nc3ccccc3c3c2CCCC3)CC1,-15,0,12,4,-3,102*
Clc1cccc(-c2cc3nc4c(c(N5CCN(c6cnccn6)CC5)n3n2)CCCC4)c1,61*,-8,26,-46,-48,-106
Cn1nc(C(F)(F)F)c2cc(C(=O)Nc3ccc(C(F)(F)F)cc3)sc21,41,65,51*,-8,14,19
O=C(N/N=C/c1cccc(Oc2ccc([N+](=O)[O-])cc2[N+](=O)[O-])c1)c1cncc(Br)c1,45,4,59*,40,-4,21
Cc1nc2sc(-c3ccccc3)cc2c(=O)[nH]1,57*,-33,32,21,36,-20
Cc1ccsc1C(=O)N1CCC(CO)(Cc2ccccc2)CC1,-30,4,15,11,13,6
CCOC(=O)N1CCN(CC(O)COc2c(C)cc(C)cc2C)CC1 (stereo unspecified),-17,12,16,4,-2,4
Cc1ccnc(SCc2ccc(C(=O)O)cc2)n1,108*,-2,-12,-6,-2,-2
O=C(NC1CCN(C(=S)Nc2ccccc2)CC1)C1CCCCC1,20,-6,-8,-3,-2,8
CCOC1=C2[C@@H](CN(S(=O)(=O)c3ccc(C)cc3)[C@H]2c2ccccc2Cl)[C@H]2C(=O)N(C)C(=O)[C@H]2C1,-3,-12,19,·,·,-32
O=C(CSc1nc2[nH]ncc2c(=O)n1-c1ccccc1)NCCc1ccccc1,-3,18,1,3,5,1
O=C(C=Cc1ccco1)c1ccc2ccccc2c1,27,95*,1,-56,-12,-256
COc1cccc2sc(Nc3nc(-c4ccccn4)cs3)nc12,104*,71,-22,53,46*,-17
N#C/C(=C\Nc1ccc2c(c1)OCCO2)c1nc2ccccc2[nH]1,61*,·,66*,-78,-39,-103
O=C(NCc1ccco1)c1sc(=S)n2c1[nH]c(=O)c1ccccc12,7,-4,17,-2,-6,10
N#CCc1ccnc2ccccc12,3,0,7,2,9,2
CC(=O)N1CCc2c(sc(NC(=O)C3CC3)c2-c2nc3ccccc3s2)C1,-51,3,-9,4,-11,0
O=C(NNc1ccccc1[N+](=O)[O-])Nc1ccccc1,10,-32,28,5,5,7
CCN=c1scc(-c2ccccc2)n1/N=C/c1ccccn1,92*,49,77*,-3,4,-45
COc1ccccc1-c1oc2ccccc2c1C#CC1(N)CCCCC1,-1,-41,-7,25,-12,72*
Cc1n[nH]c(C)c1Cc1ccc(C(=O)O)cc1,13,5,-14,-1,-4,-54
CC(=O)c1sc(Nc2nc3ccc(F)cc3s2)nc1C,-86,-21,-28,-51,-25,-267
O=C(O)/C=C/C(=O)N1CCN(c2cccc(Cl)c2)CC1,-7,1,2,3,-4,0
COc1cc(OC)c(CN2CCc3c([nH]c4ccccc34)C2)cc1Br,25,19,16,17,75*,21
SMILES,TWEAK Fn14 block,Shn3 3UTR inh,TROY signal inh,MITF TRPM1 inh,EBV LMP1 NFkB,Peg3 prom inh
O=C(Nc1cc(C(F)(F)F)ccc1N1CCOCC1)c1ccccc1F,62*,6,·,-1,4,10
O=C(Nc1cccc(Cl)c1)c1ccccc1,-11,-32,-72,-80,-12,-310
O=S(=O)(c1ccccc1)c1nnn2c1nc(NC1CCN(Cc3ccccc3)CC1)c1cc(Cl)ccc12,1,11,8,25,12,55*
CC(=O)N1CCOc2ccc(S(=O)(=O)Nc3ccc(Cl)cn3)cc21,1,-4,54*,7,4,17
COc1ccccc1C#Cc1ccc2c(=O)c3ccccc3n(C)c2c1,45,14,-9,-24,-3,-22
CCCC(=O)N(Cc1cc(=O)[nH]c2ccccc12)c1ccc(OC)cc1,12,19,-13,12,18,23
Cc1nc(Nc2ccc(C(=O)O)cc2)sc1-c1ccccc1,93*,-12,56*,37,-40,11
Cc1noc(C)c1S(=O)(=O)Nc1ccccc1Oc1ccccc1,13,13,-8,-24,-6,14
CCOc1ccc(N=Nc2ccc(O)c3ncccc23)cc1,-52,90*,-9,70*,6,22
NC(CCc1ccccc1)c1csc(NC(=O)Nc2cccc(Cl)c2)n1 (stereo unspecified),7,-2,3,·,·,89*
O=[N+]([O-])c1ccccc1CCc1cnc(Cl)s1,58*,-18,52*,-9,-3,-15
COC(=O)c1c(NC(=O)C(Cl)Cl)sc2c1C(C(=O)OC)CC2 (stereo unspecified),21,-7,7,?,-27,81*
Cc1nc(SCC(=O)Nc2ccc(CN3CCCC3)cc2)c2c(C)c(C)sc2n1,-29,-4,13,77*,-13,85*
CC(=O)NCCCc1nc2ccccc2n1Cc1c(F)cccc1Cl,-5,4,-5,-5,-3,14
